# Source: the supplement of paper PMC4840960
# Counter-ions that a name gives are not always drawn. Values without a mark were called inactive.
# System: E18 rat cortical neuron-glia co-culture
# Test: myelination (MBP fiber length per Olig2+ nucleus), % of 1 µM DAPT response (DMSO = 0) (% of DAPT); higher = more myelination, active = 50 or more
# Conditions: 5 µM; treatment time: 8 days (DIV5-DIV13)
# In short: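 Rat cortical co-cultures from E18 tissue were dissociated with papain and plated at 20,000 cells/well on 96-well plates coated with poly-d-lysine/laminin. From DIV5 to DIV13, library compounds were added at 1 or 5 µM in myelination medium. After fixation in 4 % paraformaldehyde, cultures were immunostained for MBP and Olig2 and counterstained with DAPI, and four 10X fields were analysed in each of duplicate wells. The myelination value is the length of continuous straight MBP fibers per Olig2+ nucleus, normalised so that 0.1 % DMSO is 0 and a 1 µM positive control is 100.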
row,Structure (SMILES),myelination
1,CO/N=C(\C(=O)N[C@@H]1C(=O)N2C(C(=O)O)=C(COC(N)=O)CS[C@H]12)c1ccco1 [Cefuroxime],-51.7
2,CCN1CCN(c2cc3c(cc2F)c(=O)c(C(=O)O)cn3C2CC2)CC1 [Enrofloxacin],-19.3
3,COC(=O)[C@H](c1ccccc1Cl)N1CCc2sccc2C1 [Clopidogrel],-2.98
4,c1ccc2[nH]c(-c3cscn3)nc2c1 [Thiabendazole],-0.348
5,Cn1nnc2c(C(N)=O)ncn2c1=O [Temozolomide],-12.8
6,NC(N)=Nc1nc(CSCC/C(N)=N/S(N)(=O)=O)cs1 [Famotidine],-21.2
7,CC(CN1c2ccccc2Sc2ccccc21)N(C)C (stereo not given) [Promethazine],-4.26
8,CCCNC(=O)NS(=O)(=O)c1ccc(Cl)cc1 [Chlorpropamide],-5.62
9,CCN1CCN(C(=O)N[C@@H](C(=O)N[C@@H]2C(=O)N3[C@@H]2SC(C)(C)[C@@H]3C(=O)O)c2ccccc2)C(=O)C1=O [Piperacillin],5.13
10,O=C(O[C@@H]1Cc2c(O)cc(O)cc2O[C@@H]1c1cc(O)c(O)c(O)c1)c1cc(O)c(O)c(O)c1 [Epigallocatechin gallate],-10.9
11,COc1nc(C)nc(Cl)c1NC1=NCCN1 [Moxonidine],-21.6
12,C[C@H]1c2cccc(O)c2C(=O)C2=C(O)[C@]3(O)C(=O)C(C(N)=O)=C(O)[C@@H](N(C)C)[C@@H]3[C@@H](O)[C@@H]21 [Doxycycline],-0.977
13,Oc1ccc(C2CNCCc3c2cc(O)c(O)c3Cl)cc1 (stereo not given) [Fenoldopam],-45
14,CCCSc1ccc2[nH]c(NC(=O)OC)nc2c1 [Albendazole],-37.4
15,CC(=O)Oc1ccccc1C(=O)Nc1ncc([N+](=O)[O-])s1 [Nitazoxanide],91.6 (active)
16,CC1=Nc2ccc(Cl)cc2S(=O)(=O)N1 [Diazoxide],-18.4
17,COc1ccc2c3c1O[C@H]1C[C@@H](O)C=C[C@@]31CCN(C)C2 [Galantamine],-40.7
18,CO/N=C(\C(=O)N[C@@H]1C(=O)N2C(C(=O)O)=C(COC(C)=O)CS[C@H]12)c1csc(N)n1 [Cefotaxime],-10.3

row,Structure (SMILES),myelination
1,C[C@@H](c1ncncc1F)[C@](O)(Cn1cncn1)c1ccc(F)cc1F [Voriconazole],-29.3
2,C[C@@H]1C[C@H]2[C@@H]3CCC4=CC(=O)C=C[C@]4(C)[C@@]3(F)[C@@H](O)C[C@]2(C)[C@@]1(O)C(=O)CO [Dexamethazone],-0.917
3,C=CC1=C(C(=O)O)N2C(=O)[C@@H](NC(=O)/C(=N\OCC(=O)O)c3csc(N)n3)[C@H]2SC1 [Cefixime],28.9
4,CN(C)CCOC(c1ccccc1)c1ccccc1 [Diphenhydramine],-17.4
5,Cn1cnc([N+](=O)[O-])c1Sc1ncnc2[nH]cnc12 [Azathioprine],-32.9
6,N=C(N)N [Guanidine],-8.57
7,O=C1c2c(O)cc(O)cc2OC(c2ccc(O)c(O)c2)C1O (stereo not given) [Taxifolin],-8.22
8,CN(C)CCC=C1c2ccccc2COc2ccccc21 [Doxepin],-4.42
9,Fc1ccc([C@@H]2CCNC[C@H]2COc2ccc3c(c2)OCO3)cc1 [Paroxetine],3.71
10,CCN1CC(CCN2CCOCC2)C(c2ccccc2)(c2ccccc2)C1=O (stereo not given) [Doxapram],-11
11,CCN1CCC[C@H]1CNC(=O)c1c(O)c(Cl)cc(Cl)c1OC [Raclopride],-30.6
12,CC[C@@H]1C(=O)OC[C@@H]1Cc1cncn1C [Pilocarpine],-11.2
13,CC1CCN(CCCC(=O)c2ccc(F)cc2)CC1 [Melperone hydrochloride],-12.5
14,CCCCN1CCCCC1C(=O)Nc1c(C)cccc1C (stereo not given) [Bupivacaine],-16.6
15,CC(C)Cc1ccc(C(C)C(=O)O)cc1 (stereo not given) [Ibuprofen],-2.85
16,COc1cc(C)c(Cc2cnc(N)nc2N)cc1OC [Ormetoprim],-40
17,CCCc1cc(=O)[nH]c(=S)[nH]1 [Propylthiouracil],-11.9
